# Screening results (PubChem BioAssay)
# Most compounds without a hit are left out; they make up all but 14% or so of the library.
# HCMV antiviral – inhibitors of human cytomegalovirus; AID 1259415; HFF cells, HCMV-luciferase reporter, 72 h; hits give low values; 410,000 compounds, 4.5% hits; activity change, negative = inhibition, % at 57.5 µM; in the data active = activity change below about -60%; inconclusive = no clear call, values can overlap the other calls; inactive = above about -39%
#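 Steps: HFFs plated, 16 h 37C; compounds added; HCMV-luciferase added to MOI 1 PFU/cell; 72 h 37C; OneGlo reagent, 5 min room temperature; luminescence read, normalized to controls.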
# HCV inhibitor – HCV inhibition; Huh7.5.1 HCVcc-Cre infection, luciferase reporter, 44 h; Potency, µM (top dose mostly 41.8 µM), actives largely listed as inhibitors; 340,000 compounds, 3.4% hits; AID 651820
#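 Cells (1,000/well) were plated 4 h before compound, then infected with HCVcc-Cre virus (~0.5 moi). After 44 h further culture, infection was read as luciferase luminescence following a 15 min substrate incubation at room temperature.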
# Pf growth 96h – P. falciparum growth inhibition at 96 hours; 320,000 compounds, 6.9% hits; P. falciparum luciferase reporter growth, 96 h; Potency, µM (highest dose often 28.7 µM), most hits filed as inhibitors; AID 504834
#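 Plates of compound plus infected erythrocytes (2% hematocrit, 0.05% parasitemia final) incubate 96 hours, 37 C, 5% CO2. Detection reagent added; reduced luminescence from the parasites' luciferase reporter flags inhibition.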
# MARV entry inh – blocks Marburg virus binding to or entry into cells | AID 540276 | Potency, µM (titrated, usually from 37.8 µM), usual class: inhibitors | 300,000 compounds, 1.8% hits | Marburg virus pseudotyped entry inhibition, cell reporter; calls by dose curve; tested in HEK293 cells
# Pf growth 48h – inhibits P. falciparum growth in the first generation, 48 h; AID 504832; 310,000 compounds, 5.9% hits; P. falciparum luciferase growth in erythrocytes, 48 h; Potency, µM (doses to about 28.7 µM), most hits filed as inhibitors
#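 Luciferase-expressing parasites in RBCs, 2% Hct / 0.1% parasitemia final; RPMI 1640 + 0.5% Albumax; 37 C, 5% CO2, one generation; luminescence read-out, lower signal = inhibition.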
# LASV entry inh – inhibitors of Lassa virus binding or cell entry. Lassa virus pseudotype entry inhibition, cell reporter. Potency, µM (top dose mostly 37.9 µM), most hits filed as inhibitors. 300,000 compounds, 1.2% hits. AID 540256; calls by dose curve; tested in HEK293 cells; note: nearly all actives have a fitted effect of over 50% in size
# A number is an active result; i = inactive; ? = inconclusive; nt = no result shown; + = active, no number; [ ] = remark or other dose. Unless noted, calls come from the whole dose curve; as a rule, active = well fitted inhibition curve with a large enough effect; inconclusive = small, poorly fitted or top-dose-only effect, or another doubt; inactive = no such curve, though single readings can be large or run the other way.
SMILES,HCMV antiviral,HCV inhibitor,Pf growth 96h,MARV entry inh,Pf growth 48h,LASV entry inh
CCCCOc1ccc(NC2=NC3(CCCCC3)N=C(N)N2)cc1,i,?,i,i,0.657µM,i
CC(C)SC1=NC(C)(C)C=C(/C=C/c2c(Cl)cccc2Cl)N1,nt,i,3.3µM,?,nt,i
CSc1ccc(CNC(=O)c2ccc3c(c2)N(C)C(=O)C2CCCCN32)cc1 (stereo not drawn),i,nt,nt,nt,nt,i
O=C1c2ccccc2C(=O)c2c1cccc2N(CCO)CCO,i,i,i,i,i,i
CCOc1ccc(S(=O)(=O)N(CC(=O)NCCc2ccc(OC)c(OC)c2)c2ccccc2)cc1,i,nt,nt,i,nt,i
CCCc1c(C(=O)Nc2ccc(OC)cc2)cnn1-c1ccccc1,i,i,?,nt,i,nt
Cn1ccc2cc(NC(=O)Nc3cccnc3)ccc21,-100,?,nt,nt,nt,nt
CCOC(=O)C1CCN(C(=O)c2ccc3c(c2)NC(=O)/C(=C/c2ccccc2)S3)CC1,?,11µM,?,nt,?,nt
Cc1cccc(-c2nc3scc(CCNS(=O)(=O)c4ccc(Oc5ccccc5)cc4)n3n2)c1,i,nt,nt,nt,nt,i
CCN(CC)CCNc1nc(-c2ccccc2)c2c(c1C#N)CC(C)(C)OC2,i,?,8.3µM,?,nt,i
Cc1ccc(NC(=O)c2oc3ccc(S(=O)(=O)N4CCOCC4)cc3c2C)c(C)c1,i,i,i,i,?,?
CC1Sc2ccc(S(=O)(=O)CCC(=O)Nc3ccccn3)cc2NC1=O (stereo not drawn),i,i,9.3µM,nt,i,nt
NC(=S)N/N=C/c1ccccc1OC(=O)c1cc2ccccc2oc1=O,+,i,0.59µM,nt,0.33µM,nt
Cn1c2cc(B(O)O)sc2c2cnn(Cc3c(F)cccc3Cl)c(=O)c21,nt,nt,10µM,nt,13µM,nt
Cc1ccc(N(CC(O)Cn2c3ccccc3c3ccccc32)S(C)(=O)=O)cc1 (stereo not drawn),i,i,?,?,nt,i
O=C(NCC1CC1)c1ccc(Nc2nc3ccc(Br)cc3[nH]2)cc1,i,?,12µM,nt,?,nt
O=C(CCNS(=O)(=O)c1ccc(Br)cc1)NCCCSc1ccccc1,i,i,?,nt,?,nt
COc1ccc(CN(C)C(=O)C2CC(=O)N(c3ccc4c(c3)OCCO4)C2)c(OC)c1 (stereo not drawn),i,?,6.57µM,nt,?,nt
CS(=O)(=O)N(CC(=O)N1CCCC1)c1ccc(Cl)cc1,i,i,?,i,i,i
CCN(CC)CCCNC(=O)CCCn1c(=O)[nH]c2ccc(Br)cc2c1=O,i,nt,nt,?,nt,i
N#C/C(=C\c1cccnc1)C(=O)NC1CCCCC1,i,i,?,i,10µM,i
Fc1ccc(C(c2nnc(-c3ccccc3)o2)N2CCN(c3ccccc3)CC2)c(Cl)c1 (stereo not drawn),i,nt,nt,nt,nt,?
Cc1n(Cc2ccccc2)c2cc([N+](=O)[O-])ccc2[n+]1Cc1ccccc1,i,i,?,nt,?,nt
CSCCC(N)C(=O)O (stereo not drawn),nt,nt,i,nt,i,nt
COC(=O)c1ccccc1NC(=O)/C=C/c1cc(OC)c(OC)c(OC)c1,i,5µM,?,?,nt,?
SMILES,HCMV antiviral,HCV inhibitor,Pf growth 96h,MARV entry inh,Pf growth 48h,LASV entry inh
CSC1(SC2=NCCN2)SC2(NCCN2)S1,?,?,nt,10µM,nt,i
COCCNC(=O)c1csc(Nc2cccc3ccccc23)n1,i,i,?,nt,?,nt
C#CCCCO/N=C1\C[C@@H](O)[C@@H](O)[C@@H]2[C@@H]3C(=O)N(Cc4ccc5c(c4)OCO5)C(=O)[C@@H]3CC[C@@H]12,nt,nt,nt,i,nt,nt
CCOC(=O)C1=C(CS(=O)(=O)c2ccccc2)NC(=O)NC1c1cc(OC)c(O)c(OC)c1 (stereo not drawn),i,i,2.62µM,nt,i,nt
COc1cccc(NS(=O)(=O)c2ccc3c(c2)CCN3C(C)=O)c1,-64.2,1.58µM,?,?,?,i
Cc1cccc(C)c1NC(=O)C(c1ccccc1F)n1c(=O)c(-c2cc3ccccc3[nH]2)nc2ccccc21 (stereo not drawn),i,nt,nt,nt,nt,nt
COC(=O)[C@@]1(Cc2ccc(OC)cc2)[C@H]2c3cc(C(=O)N4CCCC4)n(CCn4cc([N+](=O)[O-])nc4C)c3C[C@H]2CN1C(=O)c1ccccc1,-74,i[8.37 µM],0.59µM,i,?,i
O=C(COC(=O)c1cnc(Cl)c(Cl)c1)NCc1cccs1,i,i,i,?,i,i
COc1cccc(CC(NC(C)=O)C(=O)NC2CCN(c3c(Cc4ccccc4)c(C)nc4ncnn34)CC2)c1 (stereo not drawn),?,i,10µM,?,3.7µM,i
Cn1c2ccccc2c(=O)c2cc(C#Cc3cccc(N)c3)ccc21,nt,?,i,nt,i,nt
CC(=O)[C@H]1CCC2C3CC[C@H]4C[C@@H](O)CC[C@]4(C)C3CC[C@@]21C (stereo partly drawn),i,i,nt,i,nt,i
CCCCCc1cc(=O)c2ccccc2o1,i,i,nt,nt,nt,nt
N#CCCN(Cc1ccccc1)C(CCc1ccccc1)C(=O)NC1CCCCC1 (stereo not drawn),i,nt,nt,nt,nt,nt
CCOc1ccc(CCNC(=O)C2CCN(C(=O)c3cc4sccc4n3CC)CC2)cc1OCC,i,nt,nt,?,nt,nt
Cn1cnc2cc(NCc3ccc(Cl)cc3)ccc21,i,i,?,nt,i,nt
COc1ccc(/C=N/Nc2snc(SC)c2C#N)cc1OC,i,?,i,?,4.15µM,6.31µM
C=CCCCN1C(=O)NC(c2ccccc2)C(C(=O)OC)=C1C (stereo not drawn),nt,nt,nt,i,nt,nt
CCN(CC)S(=O)(=O)c1cc(NC(=O)C(C)N2CCc3ccccc32)ccc1C (stereo not drawn),?,?,10µM,?,?,?
COc1cc(-c2cnc3c(NC(C)=O)cc(-c4ccccc4CN(C)C)cn23)cc(OC)c1OC,i,nt,nt,nt,nt,nt
CCCCn1c(=N)n(CCOc2ccc(C)cc2)c2ccccc21,i,i,i,?,7.4µM,?
CCOC(=O)CCCNC(=O)N1CCc2nc(COc3ccccc3)c3c(c2C1)CO[C@@H](C)C3,nt,nt,nt,i,nt,nt
Cc1ccc(O)c(NC(=O)c2cc(-c3ccccc3)on2)c1,i,i,i,?,?,?
CC1CN(S(=O)(=O)c2cccc(C(=O)Nc3ccc(N4CCCCC4)cc3)c2)CC(C)O1 (stereo not drawn),i,nt,nt,nt,nt,nt
COC(=O)Oc1ccc(/C=C/C(=O)OC(C)C)cc1OC(=O)OC,i,?,i,?,i,i
CC(=O)c1cccc(NC(=O)N2CCCC2C(=O)Nc2cccc(C)c2C)c1 (stereo not drawn),i,i,2.9µM,i,i,i
Cc1cc(Cl)ccc1OCCCC(=O)NO,i,7.1µM,nt,i,?,?
Cn1c(CSCc2ccccc2)nnc1SCC(=O)Nc1nccs1,i,i,5.9µM,i,?,i
O=C(COC(=O)/C=C/c1cccs1)NC1CC1,-60,i,i,?,i,?
CCC(C)NC(=O)c1cc(CC(C)C)on1 (stereo not drawn),i,i,11.7µM,i,i,i
Cc1cccc(C)c1OCC(=O)NNC(=S)NC(=O)C1CC1,i,?,10µM,nt,?,nt
